The nature of assay [1]: qHTS assay to identify small molecule antagonists of the vitamin D receptor (VDR) signaling pathway - cell viability counter screen (AID 743225). Further: on the % scale 0 is the no-effect control and ±100 the full control effect; nearly all actives have a fitted effect of over 50% in size. The procedure, abridged:
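Cytotoxicity toward the VDR-bla HEK 293T line was scored by ATP-based CellTiter-Glo luminescence, read in the wells already used for the beta-lactamase readout after 16 h compound treatment under 3 nM 1-alpha,25-dihydroxyvitamin D3 stimulation.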
A general note: qHTS replaces the single test concentration by a dilution series.

Assay [2] is described as follows: qHTS assay to identify small molecule agonists of the NFkB signaling pathway (AID 1159509; active means well fitted curve in the direction sought with a large enough effect in the signal ratio in the repeat runs, not every such curve was filed as active; the % refers to the signal ratio; further: series mostly up to about 61 µM; on the % scale 0 is the no-effect control and ±100 the full control effect). The procedure, abridged:
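Beta-lactamase reporter assay run in quantitative high-throughput format on an NF-kB-responsive ME-180 line, with 5 hr compound treatment and a FRET-based blue/green fluorescence readout.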

The nature of assay [3]: qHTS assay to identify small molecule agonists of the NFkB signaling pathway - cell viability counter screen (AID 1159515; calls by dose curve; further: series mostly up to about 61 µM; on the % scale 0 is the no-effect control and ±100 the full control effect; nearly all actives have a fitted effect of over 55% in size). The procedure, abridged:
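Tox21 library compounds were tested for cytotoxicity against NFkB-bla ME-180 cells during a 5 hr exposure at 37 C. CellTiter-Glo luminescence served as the viability read-out.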

Assay [4] can be described thus: qHTS assay to identify small molecule agonists of the endoplasmic reticulum stress response signaling pathway (AID 1159516; active means well fitted activation curve with a large enough effect in the signal ratio in the repeat runs, not every such curve was filed as active; the % refers to the signal ratio; further: on the % scale 0 is the no-effect control and ±100 the full control effect). The procedure, abridged: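 Fluorescence at 460 and 530 nm (405 nm excitation) reports beta-lactamase from an ER stress response element in HeLa cells treated 5 hr at 37 C.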
Assay [5] in a line: qHTS assay to identify small molecule agonists of the endoplasmic reticulum stress response signaling pathway - cell viability counter screen (AID 1159517; calls by dose curve; further: series mostly up to about 61 µM; on the % scale 0 is the no-effect control and ±100 the full control effect; nearly all actives have a fitted effect of over 50% in size). The procedure, abridged:
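Steps: seed 1,500 ESRE-bla HeLa cells per well; incubate overnight at 37 C, 5% CO2; add compounds in DMSO for 5 hr; run FRET substrate 2 hr RT; add CellTiter-Glo, wait 30 min, read luminescence.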

The nature of assay [6]: qHTS assay to identify small molecule antagonists of the retinoid-related orphan receptor gamma (ROR-gamma) signaling pathway - cell viability counter screen (AID 1159520). Further: on the % scale 0 is the no-effect control and ±100 the full control effect; nearly all actives have a fitted effect of over 50% in size. The procedure, abridged:
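Tet-on ROR gamma CHO cells were given compounds for 2 hr, then doxycycline hyclate at 1 uM final, and incubated 16 hr at 37 C. Viability was measured as ATP content by CellTiter-Glo luminescence.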

Assay [7] deals with Nuclear receptor ROR-gamma (Homo sapiens) (UniProt P51449). Nature of the assay: qHTS assay to identify small molecule antagonists of the retinoid-related orphan receptor gamma (ROR-gamma) signaling pathway (AID 1159521;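 further: CHO cells with doxycycline inducible ROR-gamma driving an RORE luciferase reporter; top concentration of the series differs between compounds; on the % scale 0 is the no-effect control and ±100 the full control effect; nearly all actives have a fitted effect of over 50% in size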). The procedure, abridged:
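Readout: ONE-Glo luciferase luminescence, 30 min at room temperature. System: Tet-on RORγ CHO, RORE-LUC. Sequence: compound 2 h, doxycycline 1 uM final, 16 h at 37 C.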

The nature of assay [8]: qHTS assay to identify small molecule agonists of the AP-1 signaling pathway - cell viability counter screen (AID 1159525; calls by dose curve; further: nearly all actives have a fitted effect of over 55% in size). The procedure, abridged:
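Same-well cytotoxicity counter screen of the Tox21 10K library in ME-180 cells. The readout is ATP-dependent luminescence after 5 h compound treatment. Data are normalised to DMSO and tetra n-octyl ammonium bromide controls.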

The nature of assay [9]: qHTS assay to identify small molecule agonists of the AP-1 signaling pathway (AID 1159526; calls by dose curve; further: on the % scale 0 is the no-effect control and ±100 the full control effect).
Assay [10] deals with Retinoic acid receptor RXR-alpha (Homo sapiens) (UniProt P19793). Nature of the assay: qHTS assay to identify small molecule agonists of the RXR signaling pathway (AID 1159527; calls by dose curve; further: on the % scale 0 is the no-effect control and ±100 the full control effect; nearly all actives have a fitted effect of over 35% in size). The procedure, abridged:
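Reporter activation is measured as beta-lactamase activity via FRET substrate cleavage (emission 460/530 nm) in HEK 293T cells expressing an RXR-alpha-driven bla construct, following 16 hr compound exposure at 37 C.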

Assay [11] can be described thus: qHTS assay to identify small molecule agonists of the RXR signaling pathway - cell viability counter screen (AID 1159529). The procedure, abridged:
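Tox21 10K compounds were tested for cytotoxicity against GeneBLAzer RXR-alpha HEK 293T cells grown in 2% charcoal-stripped FBS. Exposure lasted 16 hr at 37 C, 5% CO2; viability read by CellTiter-Glo luminescence.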

A short description of assay [12]: qHTS assay to identify small molecule antagonists of the retinoid acid receptor (RAR) signaling pathway - cell viability counter screen (AID 1159551). Further: on the % scale 0 is the no-effect control and ±100 the full control effect; nearly all actives have a fitted effect of over 35% in size. The procedure, abridged: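 In this counter screen, the RARE-luciferase line C3RL4 was exposed for 6 h at 37 C and 5% CO2 to compounds with retinol at 1 uM final. Cellular ATP, read by luminescence, served as the viability measure.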

Assay [13] in a line: qHTS assay to identify small molecule antagonists of the retinoic acid receptor (RAR) signaling pathway (AID 1159552). The procedure, abridged: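 Overnight-plated C3RL4 reporter cells get compound, then retinol to 1 uM final; plates sit 6 hr at 37 C, 5% CO2. A luciferase reagent is added and light output recorded after 30 min at room temperature.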
The nature of assay [14]: qHTS assay to identify small molecule agonists of the retinoic acid receptor (RAR) signaling pathway (AID 1159553). Further: on the % scale 0 is the no-effect control and ±100 the full control effect. The procedure, abridged:
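In this cell-based screen, 1,000 C3RL4 cells per well were cultured overnight, dosed with test chemicals in DMSO for 6 hr, and assessed for RARE luciferase luminescence.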

A short description of assay [15]: qHTS assay to identify small molecule antagonists of the estrogen related receptor (ERR) signaling pathway from Tox21 library - cell viability counter screen (AID 1224834). Further: on the % scale 0 is the no-effect control and ±100 the full control effect; nearly all actives have a fitted effect of over 30% in size. The procedure, abridged:
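Counter screen run in ERR cells (2,000 cells/well): cells pre-incubated 6 h, then treated with compounds for 17.5 h at 37 C. Fluorescence was read 30 min after CellTiter-Fluor addition.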

For assay [16], the target named is Luciferin 4-monooxygenase (Photinus pyralis) (UniProt P08659). The assay is described as follows: qHTS assay to identify small molecule inhibitors of firefly luciferase (AID 1224835). Further: nearly all actives have a fitted effect of over 25% in size. Further: potency means the concentration at half of the fitted maximal effect. The procedure, abridged: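 Biochemical qHTS: compounds run as interplate titrations against purified firefly enzyme, with D-luciferin and ATP each at its KM concentration. Light output recorded by CCD imaging.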
Luciferin 4-monooxygenase (Photinus pyralis), sequence (P08659 whole entry, looked up): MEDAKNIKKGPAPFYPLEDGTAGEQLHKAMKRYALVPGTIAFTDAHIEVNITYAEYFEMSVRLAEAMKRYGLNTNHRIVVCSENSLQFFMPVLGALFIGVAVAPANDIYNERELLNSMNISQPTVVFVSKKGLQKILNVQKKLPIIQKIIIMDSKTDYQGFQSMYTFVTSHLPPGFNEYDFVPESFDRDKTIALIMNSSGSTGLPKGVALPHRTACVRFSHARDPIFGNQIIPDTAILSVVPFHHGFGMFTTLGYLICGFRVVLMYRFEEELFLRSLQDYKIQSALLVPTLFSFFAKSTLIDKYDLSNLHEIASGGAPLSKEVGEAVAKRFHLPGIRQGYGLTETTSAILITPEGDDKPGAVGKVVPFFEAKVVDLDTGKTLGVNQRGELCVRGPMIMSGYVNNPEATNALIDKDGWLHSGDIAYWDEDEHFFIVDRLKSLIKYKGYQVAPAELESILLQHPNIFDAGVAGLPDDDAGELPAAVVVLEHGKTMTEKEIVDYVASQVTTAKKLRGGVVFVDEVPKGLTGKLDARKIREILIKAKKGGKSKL

Assay [17] can be described thus: qHTS assay to identify small molecule agonists of the constitutive androstane receptor (CAR) signaling pathway - cell viability counter screen (AID 1224836). Further: series mostly up to about 92 µM; on the % scale 0 is the no-effect control and ±100 the full control effect; nearly all actives have a fitted effect of over 45% in size. The procedure, abridged:
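Fluorescence from CellTiter-Fluor indicates live cells after 23 h exposure. The human hepatoma line expresses hCAR and a CYP2B6-2.2kb reporter. Incubation medium contains 0.75 uM PK11195 (final).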

Assay [18] in a line: qHTS assay to identify small molecule antagonists of the constitutive androstane receptor (CAR) signaling pathway - cell viability counter screen (AID 1224837). Further: series mostly up to about 92 µM; on the % scale 0 is the no-effect control and ±100 the full control effect; nearly all actives have a fitted effect of over 45% in size. The procedure, abridged:
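CITCO at 50 nM final was added alongside compounds (15 concentrations) to double-stable hCAR/CYP2B6-2.2kb HepG2 cells. Following 23 hr at 37 C, cell viability was quantified by CellTiter-Fluor fluorescence intensity.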

Assay [19] deals with Nuclear receptor subfamily 1 group I member 3 (Homo sapiens) (UniProt Q14994). Nature of the assay: qHTS assay to identify small molecule antagonists of the constitutive androstane receptor (CAR) signaling pathway (AID 1224838). Further: nearly all actives have a fitted effect of over 40% in size. Further: potency means the concentration at half of the fitted maximal effect. The procedure, abridged: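 Inhibition of CITCO-driven (50 nM final) CYP2B6 reporter expression is measured in HepG2 cells stably carrying hCAR. Fifteen compound concentrations are applied for 24 h at 37 C, followed by luciferase luminescence.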
Nuclear receptor subfamily 1 group I member 3 (Homo sapiens), sequence (Q14994 whole entry, looked up): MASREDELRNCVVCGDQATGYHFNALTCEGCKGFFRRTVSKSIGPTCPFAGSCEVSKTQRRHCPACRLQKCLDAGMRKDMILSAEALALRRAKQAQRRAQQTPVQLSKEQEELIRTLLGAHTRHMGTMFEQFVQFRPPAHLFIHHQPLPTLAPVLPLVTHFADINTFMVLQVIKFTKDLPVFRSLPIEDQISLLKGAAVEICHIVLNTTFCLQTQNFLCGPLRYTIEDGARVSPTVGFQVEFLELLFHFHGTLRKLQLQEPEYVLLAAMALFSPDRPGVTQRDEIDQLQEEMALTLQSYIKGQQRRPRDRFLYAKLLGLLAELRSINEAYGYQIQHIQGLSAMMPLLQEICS

For assay [20] the target is unchanged. Nature of the assay: qHTS assay to identify small molecule agonists of the constitutive androstane receptor (CAR) signaling pathway (AID 1224839). Further: series mostly up to about 92 µM; on the % scale 0 is the no-effect control and ±100 the full control effect; nearly all actives have a fitted effect of over 15% in size. The procedure, abridged: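 Stable hCAR/CYP2B6-2.2kb HepG2 line in DMEM with 10% FBS; compounds (15 concentrations) and 0.75 uM PK11195 final, 24 h at 37 C/5% CO2, then ONE-Glo luminescence after 30 min.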

Records with an inconclusive call do not appear. A number with no mark means an inactive call. Activity calls are given as the source filed them. Unless noted, the call rests on the fitted dose curve; in most records, active means well fitted curve in the direction sought with a large enough effect in the repeat runs; inconclusive means weak or mixed curves; inactive means no such curve, though single readings can be large; an effect the other way counts as inactive or inconclusive.

Retinoic acid receptor RXR-alpha (Homo sapiens), sequence (P19793 whole entry, looked up): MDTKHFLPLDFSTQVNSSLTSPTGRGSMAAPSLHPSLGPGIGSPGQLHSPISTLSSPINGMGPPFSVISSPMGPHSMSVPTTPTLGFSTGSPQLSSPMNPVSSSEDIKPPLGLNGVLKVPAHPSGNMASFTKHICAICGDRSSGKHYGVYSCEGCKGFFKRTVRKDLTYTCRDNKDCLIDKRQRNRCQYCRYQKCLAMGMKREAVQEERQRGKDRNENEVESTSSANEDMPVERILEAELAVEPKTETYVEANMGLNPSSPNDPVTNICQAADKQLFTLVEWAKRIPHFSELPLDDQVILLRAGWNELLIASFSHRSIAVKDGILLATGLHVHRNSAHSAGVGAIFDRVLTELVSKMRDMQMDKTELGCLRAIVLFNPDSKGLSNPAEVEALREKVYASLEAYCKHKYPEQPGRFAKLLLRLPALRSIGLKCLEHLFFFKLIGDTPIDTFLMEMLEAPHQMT

In the case of `CC/C=C\CCOC(=O)c1ccccc1O`, the result in assay [1], in assay [2], in assay [3], in assay [4], in [5] and in [6] was inactive. In addition, the molecule was classed as inactive in assay [7], in [8], in [9], in assay [11], in assay [12] and in assay [13]. The molecule was classed as inactive in assay [15], in assay [17] and in [18]. The Potency entry in assay [10], in assay [14], in assay [19] and in assay [20] was “inactive” in each case. The Potency in assay [16] is 17.8 µM (active).
Turning to `CCCCCCCCCCCCCCCCCCOCCO`, the call in [1], in assay [2], in [3], in assay [4] and in [5] was inactive. Also, the activity, negative = cytotoxicity in assay [6] is -10.1% [at 19 µM]. The figures for the activity change, negative = inhibition in assay [7] and in assay [16] were -12.9% [at 19 µM] and -2.69% [at 23.6 µM], respectively. The viability change, negative = cytotoxic in [8] was -27.1% [at 15.8 µM]; in assay [15], -3.06% [at 19 µM]; in [17], -7.83% [at 19 µM]. The figures for the activation in [9], in assay [10] and in assay [20] were 0.248% [at 15.8 µM], 5.49% [at 15.8 µM] and -0.275% [at 19 µM], respectively. Also, the activity change, negative = cytotoxicity in [11] is -0.661% [at 15.8 µM]; in assay [12], -1.36% [at 19 µM]; in assay [18] it was 0.177% [at 19 µM]. The activity, negative = inhibition is -13.7% [at 19 µM] in assay [13] and -10.5% [at 19 µM] in assay [19]. Moreover, in assay [14], the Potency result is “inactive”.
Take `CCOC(CN1CCN(CC(C)C(=O)c2ccccc2)CC1)c1ccccc1` (stereo not given): the call in assay [1], in [2], in assay [3], in assay [4] and in [5] was inactive. Moreover, the activity, negative = cytotoxicity in assay [6] is -1.7% [at 19 µM]. Also, the activity change, negative = inhibition in assay [7] was -4.62% [at 19 µM]; in [16] it was -1.09% [at 23.6 µM]. In addition, the viability change, negative = cytotoxic in [8] is 14.4% [at 15.8 µM]; in assay [15] it was -3.03% [at 19 µM]; in [17], 0.779% [at 19 µM]. Besides, the activation in assay [9] was 5.61% [at 15.8 µM]; in assay [10], -12% [at 15.8 µM]; in assay [20], -1.5% [at 19 µM]. For the same molecule, the activity change, negative = cytotoxicity is -11.3% [at 15.8 µM] in [11], 3.44% [at 19 µM] in assay [12] and 3.98% [at 19 µM] in assay [18]. For the same molecule, the activity, negative = inhibition in assay [13] was 1.21% [at 19 µM]; in [19], -25.3% [at 19 µM]. Besides, in assay [14], the Potency entry is “inactive”.
On to `CC1CCc2c(N3CCC(O)CC3)c(F)cc3c(=O)c(C(=O)O)cn1c23` (stereo not given), for which the result in assay [1], in assay [2], in [3], in assay [4], in [5] and in [6] was inactive. In addition, the molecule was called inactive in [7], in assay [8], in assay [9], in [11], in [12] and in assay [13]. Further, the call in assay [15], in assay [17] and in [18] was inactive. The Potency result in assay [10], in [14], in assay [16] and in assay [20] was “inactive” each time. Besides, the Potency in assay [19] was 23.7 µM (active).
With `C#CCN[C@@H]1CCc2ccccc21`, the molecule was classed as inactive in [1], in assay [2], in assay [3], in assay [4], in [5] and in assay [6]. The molecule was called inactive in assay [7], in [8], in assay [9], in assay [11], in assay [12] and in assay [13]. The outcome in assay [15], in assay [17] and in assay [18] was inactive. Further, the Potency result in assay [10], in assay [14], in assay [16], in assay [19] and in assay [20] was “inactive” each time.
`CCC(C)C(C)=O` (stereo not given): the result in assay [1], in assay [2], in assay [3], in [4], in assay [5] and in [6] was inactive. Besides, the molecule was classed as inactive in assay [7], in assay [8], in assay [9], in assay [11], in assay [12] and in assay [13]. Also, the result in assay [15], in assay [17] and in assay [18] was inactive. The Potency result in assay [10], in assay [14], in assay [16], in [19] and in assay [20] was “inactive” throughout.

The record behind these values is PubChem BioAssay (Tox21).
